Assay results taken from PubChem BioAssay (NCI).
About 83,000 compounds went through this panel and 20% of them were active in at least one assay; those are over-represented in the sample as a whole.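 Results are percent growth after 48 hours of single-concentration exposure. 100 means growth as in untreated cells, lower positive values show inhibition; negative values down to -100 show cell death.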 A number with no mark means an inactive call. Active and inactive are the calls of the source. The calls were made as follows: active = growth percent below 10; inactive = the rest.

Legend:
Assay in all cases: NCI-60 one-dose screen, 48 h (100 = growth as untreated, 0 = no growth, -100 = all killed)
BT-549 breast = details: 10 µM unless noted
MDA-MB-435 melanoma = details: 10 µM unless noted
SW-620 colon = details: 10 µM unless noted
MCF7 breast = details: 10 µM
HCT-116 colon = details: 10 µM unless noted
HCC-2998 colon = details: 10 µM unless noted
KM12 colon = details: 10 µM unless noted

SMILES	growth (BT-549 breast)	growth (MDA-MB-435 melanoma)	growth (SW-620 colon)	growth (MCF7 breast)	growth (HCT-116 colon)	growth (HCC-2998 colon)	growth (KM12 colon)
COc1ccc2sc(N(Cc3cccnc3)C(=O)c3ccc(C#N)cc3)nc2c1	92.1%	66.5%	90.6%	87%	58.2%	82.6%	75.8%
COc1ccccc1N1C(=N)S/C(=C\c2ccc(OCc3ccccc3F)cc2)C1=O	97.4%	90.4%	88.1%	33%	67.8%	109%	71.2%
COc1ccc(-c2c(-c3ccc(OC)c(O)c3)cnc3ncnn23)cc1	102%	108%	99.1%	95.2%	98%	109%	102%
CCOc1c(Br)cc(C2C(C(=O)OC)=CN(C)C=C2C(=O)OC)cc1OC	78.1%	47.3%	58%	35.9%	59%	-77.5% (active)	61.9%
CCOC(=O)c1c2c(n3cccc(Cl)c13)C(=O)c1ncccc1C2=O	69.2%	79.9%	36.4%	43.3%	8.41% (active)	46%	46.3%
CCOc1cc(Cl)c(C(C)NC(=O)c2cccc(OC)c2)cc1OCC (stereo not given)	-27.7% (active)	-28.6% (active)	-50.9% (active)	3.38% (active)	-57.5% (active)	-85.1% (active)	0.624% (active)
COc1cc(-c2c3c(cn2S(=O)(=O)c2ccccc2)-c2nc(N)sc2CC3)cc(OC)c1OC	48.5%	-32.1% (active)	25.6%	18.5%	24%	45.5%	28.5%
CCN(CC)c1cc(C)c2cc(NC(=O)c3cccc(OC)c3)ccc2n1	80.9%	74.2%	64.9%	73.1%	70.1%	91.3%	88.5%
OC(CNC1CCCCC1)Cn1c2ccc(I)cc2c2cc(I)ccc21 (stereo not given)	85.9%	66.9%	79.5%	69.9%	65.2%	94.3%	74.5%
O=C1/C(=C\c2ccc[nH]2)c2ccccc2N1c1ccccc1	78.9%	108%	97%	19.5%	95.1%	93.6%	95.7%
COc1ccc(N2C(=O)CC(c3cc(OC)c(OC)c(OC)c3)C3C2=NC(=O)N3C)cc1 (stereo not given)	109%	101%	102%	98.1%	106%	117%	105%
COC(=O)[C@H](NC(=O)C1(C)CCC[C@]2(C)[C@H]3C[C@H]4C(C(C)C)=C[C@]3(CC[C@@H]12)[C@@H]1C(=O)CCC(=O)[C@@H]14)C(C)C (stereo not given in full)	106%	104%	106%	98.2%	106%	104%	105%
O=Nc1c(O)ccc2ccccc12.O=Nc1c(O)ccc2ccccc12.O=Nc1c([O-])ccc2ccccc12.[Fe+3]	103%	109%	97.3%	89.2%	97.1%	113%	116%
COC(=O)C1=Nc2ccc(F)cc2/C1=C/c1sc(=S)[nH]c1O	-3.33% (active)	-20.9% (active)	22.6%	12.5%	6.89% (active)	25%	10.3%
O=C(c1nc2ccccc2[nH]1)C1C(c2ccc([N+](=O)[O-])cc2)C2CC3CCCCC3N2[C@@]12C(=O)Nc1cc(Cl)ccc12 (stereo not given in full)	46.9%	23%	31.6%	7.25% (active)	17.9%	31.6%	29.1%
CCCC(=O)CC(C)=O.CCCC(=O)CC(C)=O.[Cu]	111%	109%	106%	92.4%	95.9%	102%	102%
CN1C(=O)N(C)C2(c3ccccc3)OC(=S)NC12c1ccccc1 (stereo not given)	94.1%	103%	111%	91.8%	94.8%	106%	91.9%
CC(=O)c1ccc(Nc2nc(NCCO)nc(Nc3ccc(Cl)cc3)n2)cc1	97.3%	59.4%	94.5%	69.1%	98.4%	105%	90.8%
FC(F)(F)c1cccc(Nc2nc(-c3ccccc3)nc3ncccc23)c1	60.8%	-79.4% (active)	-53% (active)	68.2%	28.5%	-68.3% (active)	38.1%
CCOC(=O)C(CC(=O)O)=C(C(=O)OCC)C(=O)OCC	122%	103%	105%	92%	99.8%	104%	103%
COc1cc(/C=C/C(=O)c2c(C)nc3ccccc3c2/C=C/c2ccccc2)cc(OC)c1OC	6.8% (active)	3.78% (active)	0.233% (active)	13.7%	-81.8% (active)	6.52% (active)	-5.07% (active)
NCCOc1ccccc1/C=C1\c2ccccc2-c2ccc([N+](=O)[O-])cc21	84.8%	-53.8% (active)	-82.4% (active)	-60.9% (active)	-95.3% (active)	-53.3% (active)	-59.9% (active)
CC/C(=C(\CC)c1ccc(OCC[N+](C)(C)C)cc1)c1ccc(OC)cc1	74.5%	86%	68.5%	89%	48.9%	47.9%	51.3%
COc1ccc(Nc2nc(N/N=C/c3ccc(O)cc3)nc(Nc3ccc([N+](=O)[O-])cc3)n2)cc1	114%	116%	112%	97.4%	105%	102%	121%
c1ccc(-c2ccc(-c3nc4ccccc4[nH]3)cc2)cc1	94.2%	82.4%	101%	76.3%	74.1%	88.3%	84.6%
